About 79,000 compounds went through this panel and 15% of them were active in at least one assay; those are over-represented in the sample as a whole. A number with no mark means an inactive call. The source made the active and inactive calls. No stated cut-off is given here; in the data, active means growth inhibition above about 70%; inactive means the rest.
test: NCI Yeast Anticancer Drug Screen. Data for the bub3 strain (AID 167); conditions: S. cerevisiae bub3 mutant strain, at 5.0 µM (retest, dose inferred, filed as 0.5), hits give high values
In short: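 Yeast carrying a defined mutation is treated with each compound, and growth is compared with that of vehicle-exposed cells to give inhibition.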

Row | Compound | growth inhibition
1 | COc1ccc(OC)c2c1C=C[C@H](C1(C)SCCS1)C2C(C)=O (some centres not stated) | -2%
2 | CCOC(=O)c1cc2c(nc1NCc1ccc(OC)c(OC)c1)/C(=C/c1ccccc1)CCCC2 | 49%
3 | N#Cc1ccccc1[N+](=O)[O-] | -3%
4 | O=C1c2cccc3cc4ccccc4c(c23)C(=O)N1CCCNCCNCCCN1C(=O)c2cccc3cc4ccccc4c(c23)C1=O | 98% (active)
5 | CC(=O)Oc1ccc(N=[N+]([O-])c2ccc(OC(C)=O)cc2)cc1 | -4%
6 | CC(=O)Nc1ccc(N=C2c3ccccc3-c3ccc(NC(C)=O)cc32)cc1 | -1%
7 | Cc1cc(Cc2ccc(Cl)cc2)ccc1O | -19%
8 | O=C1C=CC(=O)N1c1ccc(-c2nc3ccccc3o2)cc1 | 100% (active)
9 | CCN(CC)CC(O)c1ccnc2c(O)cccc12 (configuration not stated) | -6%
10 | CCN(CC)CCOc1ccc(NC(=S)Nc2ccc(OCC(C)C)cc2)cc1 | 4%

same assay, conditions: S. cerevisiae bub3 mutant strain, at 50.0 µM (retest, dose inferred, filed as 5.0), hits give high values

Row | Compound | growth inhibition
11 | O=C1C(Cl)=C(N2C(=O)CCC2=O)C(=O)c2ccccc21 | 99% (active)
12 | Clc1ccc(CN2COc3c(cc(Cl)c4cccnc34)C2)cc1Cl | 97% (active)
13 | Cc1cc(C)c2c(c1)sc1nncn12 | 97% (active)
14 | O=[N+]([O-])C1=Cc2ccccc2S(=O)(=O)CC1 | 85% (active)
15 | O=C1CNCCCN2CCN(CCCNCC(=O)Nc3ccc(cc3)S(=O)(=O)c3ccc(cc3)NC(=O)CNCCCN3CCN(CCCNCC(=O)Nc4ccc(cc4)S(=O)(=O)c4ccc(cc4)N1)CC3)CC2 | 99% (active)
16 | O=C(Nc1ccccc1-c1nn(CN2CCNCC2)c(=S)n(CN2CCNCC2)c1=O)C(F)(F)F | 0%
17 | O=[N+]([O-])c1ccc(/C(=C\c2ccccc2)Cn2ccnc2)cc1 | 94% (active)
18 | CC1CCC(NCCOC(=O)c2ccc([N+](=O)[O-])cc2)CC1 (configuration not stated) | -71%
19 | Oc1cc(F)ccc1-c1ccc(F)cc1 | 99% (active)
20 | CN(C)C(=O)/N=c1\ss/c(=N\C(=S)N(C)C)n1-c1ccccc1 | 50%
21 | CCOc1c(N=Nc2ccccc2OC)c(-c2ccccc2)nn1C(N)=S | 29%
22 | CS(C)=O.[Cl-].[Cl-].[NH-]CC(O)CN(Cc1ccccc1)CC(O)CN.[Pt] (configuration not stated) | -11%
23 | Clc1ccc(C2=CCN3CC=C(c4ccc(Cl)cc4)C23)cc1 | 41%
24 | O=C1CC(O)C=C1Nc1ccc(Cl)cc1 (configuration not stated) | -22%
25 | COc1cc(NCCCCCNC(C)C)c2ncc(C)c(C)c2c1 | 35%
26 | Cc1ccc(C(c2ccc(N(C)C)cc2)c2ccc(N(C)C)cc2)cc1 | 92% (active)
27 | COc1ccc(OC)c2c1C=C[C@H](C1(C)SCCS1)C2C(C)=O (some centres not stated) | 90% (active)
28 | CCOC(=O)c1cc2c(nc1NCc1ccc(OC)c(OC)c1)/C(=C/c1ccccc1)CCCC2 | 94% (active)
29 | N#Cc1ccccc1[N+](=O)[O-] | 54%
30 | O=C1c2cccc3cc4ccccc4c(c23)C(=O)N1CCCNCCNCCCN1C(=O)c2cccc3cc4ccccc4c(c23)C1=O | 98% (active)
31 | CC(=O)Oc1ccc(N=[N+]([O-])c2ccc(OC(C)=O)cc2)cc1 | 2%
32 | CC(=O)Nc1ccc(N=C2c3ccccc3-c3ccc(NC(C)=O)cc32)cc1 | 53%
33 | Cc1cc(Cc2ccc(Cl)cc2)ccc1O | 99% (active)
34 | O=C1C=CC(=O)N1c1ccc(-c2nc3ccccc3o2)cc1 | 87% (active)
35 | CCN(CC)CC(O)c1ccnc2c(O)cccc12 (configuration not stated) | 42%
36 | CCN(CC)CCOc1ccc(NC(=S)Nc2ccc(OCC(C)C)cc2)cc1 | 47%

same assay, conditions: S. cerevisiae bub3 mutant strain, at 50.0 µM, hits give high values

Row | Compound | growth inhibition
37 | O=C1C(Cl)=C(N2C(=O)CCC2=O)C(=O)c2ccccc21 | 88.9% (active)
38 | Clc1ccc(CN2COc3c(cc(Cl)c4cccnc34)C2)cc1Cl | -4.9%
39 | Cc1cc(C)c2c(c1)sc1nncn12 | 98.9% (active)
40 | O=[N+]([O-])C1=Cc2ccccc2S(=O)(=O)CC1 | 90.5% (active)
41 | O=C1CNCCCN2CCN(CCCNCC(=O)Nc3ccc(cc3)S(=O)(=O)c3ccc(cc3)NC(=O)CNCCCN3CCN(CCCNCC(=O)Nc4ccc(cc4)S(=O)(=O)c4ccc(cc4)N1)CC3)CC2 | 97.8% (active)
42 | O=C(Nc1ccccc1-c1nn(CN2CCNCC2)c(=S)n(CN2CCNCC2)c1=O)C(F)(F)F | 8.65%
43 | O=[N+]([O-])c1ccc(/C(=C\c2ccccc2)Cn2ccnc2)cc1 | 81.8% (active)
44 | CC1CCC(NCCOC(=O)c2ccc([N+](=O)[O-])cc2)CC1 (configuration not stated) | 17.6%
45 | Oc1cc(F)ccc1-c1ccc(F)cc1 | 75.7% (active)
46 | CN(C)C(=O)/N=c1\ss/c(=N\C(=S)N(C)C)n1-c1ccccc1 | 68.5%
47 | CCOc1c(N=Nc2ccccc2OC)c(-c2ccccc2)nn1C(N)=S | 26.8%
48 | CS(C)=O.[Cl-].[Cl-].[NH-]CC(O)CN(Cc1ccccc1)CC(O)CN.[Pt] (configuration not stated) | -5.7%
49 | Clc1ccc(C2=CCN3CC=C(c4ccc(Cl)cc4)C23)cc1 | 99.8% (active)
50 | O=C1CC(O)C=C1Nc1ccc(Cl)cc1 (configuration not stated) | 97.8% (active)
51 | COc1cc(NCCCCCNC(C)C)c2ncc(C)c(C)c2c1 | 79% (active)
52 | Cc1ccc(C(c2ccc(N(C)C)cc2)c2ccc(N(C)C)cc2)cc1 | 94.7% (active)
53 | COc1ccc(OC)c2c1C=C[C@H](C1(C)SCCS1)C2C(C)=O (some centres not stated) | 76.5% (active)
54 | CCOC(=O)c1cc2c(nc1NCc1ccc(OC)c(OC)c1)/C(=C/c1ccccc1)CCCC2 | 92.5% (active)
55 | N#Cc1ccccc1[N+](=O)[O-] | 61.4%
56 | O=C1c2cccc3cc4ccccc4c(c23)C(=O)N1CCCNCCNCCCN1C(=O)c2cccc3cc4ccccc4c(c23)C1=O | 87.8% (active)
57 | CC(=O)Oc1ccc(N=[N+]([O-])c2ccc(OC(C)=O)cc2)cc1 | 14.7%
58 | CC(=O)Nc1ccc(N=C2c3ccccc3-c3ccc(NC(C)=O)cc32)cc1 | 87.8% (active)
59 | Cc1cc(Cc2ccc(Cl)cc2)ccc1O | 56.4%
60 | O=C1C=CC(=O)N1c1ccc(-c2nc3ccccc3o2)cc1 | 88.5% (active)
61 | CCN(CC)CC(O)c1ccnc2c(O)cccc12 (configuration not stated) | 0.1%
62 | CCN(CC)CCOc1ccc(NC(=S)Nc2ccc(OCC(C)C)cc2)cc1 | 76% (active)

From PubChem BioAssay (NCI)
